Rows were chosen to be rich in hits. Some 1.4% of all compounds tested hit in one or more screens of this group.
IL1B NFkB pot = enhancers of NFkB p65 translocation in HUVEC – imaging, IL-1B stimulus, high-content imaging, primary screen; HUVEC IL-1B NFkB p65 nuclear translocation imaging; activation, % at 2 µM; 94,000 tested, 0.3% active;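 active = activation above 40%, about the mean plus 3 SD, also judged a hit on visual image review; inconclusive = activation above 40% but not a hit on visual review; inactive = activation not above 40% and no visual hit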;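 note: percent activation is computed from the nuclear over cytoplasmic p65 intensity ratio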
IL1B cytotox = cytotoxicity in IL-1B stimulated HUVEC, primary screen, cytotoxicity control for IL-1B NFkB translocation project, imaging, Hoechst nuclear count, IL-1B stimulus; HUVEC cell count loss; cell count reduction, % at 2 µM; AID 845, 2007; 94,000 tested, 0.41% active;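 active = cell count reduction more than 3 SD above the screen-wide mean, cut at about 70% in these data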;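 note: normalized per plate to untreated control cells as the no-loss baseline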
Insulin prom inh = inhibitors of insulin promoter-driven GFP, primary screen, imaging, TRM-6 cells (human fetal islet line), eGFP reporter, cell count | reporter expression induced with tamoxifen | inhibition, % at 2 µM | 130,000 tested, 0.9% active;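 active = inhibition above the mean plus 3 SD, with well images judged a real hit on visual review, cut at about 60% in these data, passing the limit was not always enough; inconclusive = inhibition over the cutoff but images rejected on review; inactive = inhibition not above the cutoff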
IL1B NFkB inh = inhibitors of IL-1B driven NFkB p65 nuclear import, primary screen, imaging, HUVEC, IL-1B stimulus, high-content imaging. HUVEC IL-1B NFkB p65 nuclear translocation imaging. inhibition, % at 2 µM. 94,000 tested, 0.43% active;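 active = inhibition above about 30% together with a positive call from visual inspection of the well image, limit read from the data; inconclusive = inhibition above a set limit but visual check negative; inactive = inhibition not above a set limit, visual check negative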;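 note: nuclear over cytoplasmic p65 intensity ratio measured by imaging; 0% = IL-1B stimulated DMSO wells and 100% = unstimulated DMSO wells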
Starred values were filed as active, the others as inactive; i = inactive; ? = inconclusive; nt = no result given.

SMILES | IL1B NFkB pot | IL1B cytotox | Insulin prom inh | IL1B NFkB inh
Cc1nc(CSc2nnc(C)s2)cs1 | nt | nt | 62.5* | nt
CCOC(=O)c1ccc(OCc2c(C)noc2C)cc1 | 21.4 | -0.8 | -50.0 | -21.4
O=C(CCc1nnc(Cc2ccc3c(c2)OCO3)o1)NCc1nc2ccccc2s1 | nt | nt | 78.3* | nt
CCN(CC)C(=O)CSc1nnc(-c2ccccc2)n1N | 15.5 | -10.1 | 35.5 | -15.5
CCOP(=O)(c1ccccc1)C(O)c1ccc(Br)cc1 (stereo not given) | nt | nt | -33.3 | nt
CCOC(=O)N1CCN(C(=O)c2cn(CC)c3cc(N4CCN(C)CC4)c(F)cc3c2=O)CC1 | nt | nt | -7.4 | nt
Cc1ccc(S(=O)(=O)N2CCOCC2)cc1C(=O)NCc1cn2ccsc2n1 | 0.8 | -22.6 | -35.5 | -0.8
Nc1cc2c(cc1C(=O)c1ccc(Cl)cc1)OCCO2 | 20.9 | -1.6 | 75.9* | -20.9
Cc1nc(SCCC(C)C)c([N+](=O)[O-])[nH]1 | 11.9 | 2.0 | -3.7 | -11.9
COc1ccc2[nH]c3c(=O)n(N)c(C)nc3c2c1 | nt | nt | 80.7* | nt
Cc1nc(NCCN2CCOCC2)c2oc3ccccc3c2n1 | -1.1 | -26.9 | 57.1 | 1.1
Cc1nc2c(n1O)CCC/C2=N\O | 48.7* | 7.9 | nt | -48.7
O=C(OCC1CC(c2ccccc2)=NO1)c1ccc(Cl)cc1 (stereo not given) | 49.7* | 18.4 | nt | -49.7
O=S(=O)(/N=C(/Nc1ccccn1)c1ccc(Cl)cc1)c1ccc(Cl)cc1 | nt | nt | 13.3 | nt
CCC(=O)Nc1ccc(C(=O)CSc2nc3ccccc3[nH]2)cc1 | nt | nt | 60.0* | nt
COc1cccc(C(O)c2cnc(C(C)C)n2C)c1OC (stereo not given) | nt | nt | -15.4 | nt
CCOC(=O)N1CCC(Nc2c(NCCCN(C)Cc3ccccc3)c(=O)c2=O)CC1 | 41.9* | -7.0 | nt | -41.9
CC1(c2ccc3ccccc3c2)NC(=O)N(CC(=O)Nc2cccc(S(=O)(=O)N3CCOCC3)c2)C1=O (stereo not given) | nt | nt | -21.4 | nt
O=c1[nH]c2ccccc2n1Cc1ccccc1 | -4.5 | 8.1 | nt | 4.5
O=C(Nc1ccc([N+](=O)[O-])cn1)C1CC2CCC1C2 (stereo not given) | nt | nt | 69.2* | nt
CC1(C)Cn2c(nnc2-c2cccc(O)c2)S1 | 15.2 | 2.8 | 90.9* | -15.2
CCCNC(=O)NC(=O)COC(=O)CNS(=O)(=O)/C=C/c1ccccc1 | nt | nt | -111.1 | nt
CCOC(=O)C1=NNC2(c3ccc(C)cc3)C(=O)N(c3ccc(Cl)cc3)C(=O)C12 (stereo not given) | nt | nt | -30.6 | nt
CCSC1=NCCN1C(=O)c1ccc(S(=O)(=O)N(C)C)cc1 | nt | nt | 15.0 | nt
CCOC(=O)CSc1nc2cc(OC)ccc2cc1C#N | -10.7 | -16.4 | 93.8* | 10.7
SMILES | IL1B NFkB pot | IL1B cytotox | Insulin prom inh | IL1B NFkB inh
CCOC(=O)C(C)(C)Sc1nc2c(cnn2-c2ccc(C)cc2)c(=O)[nH]1 | 2.8 | -50.0 | 100.0* | -2.8
CCOC(=O)c1[nH]c2cc3c(cc2c1NC(=O)CN1CCC(C)CC1)OCO3 | -97.9 | 85.6* | nt | 97.9*
CCC(C)N(C(=O)C(F)(F)F)C(C(=O)NC1CCCCC1)c1ccncc1 (stereo not given) | 37.7 | -20.8 | -52.4 | -37.7
CCOC(=O)c1[nH]c2ccc(OC)cc2c1NC(=O)C(C)N1CCSCC1 (stereo not given) | 39.3 | -7.0 | -29.0 | -39.3
S=C(Nc1ccc(N2CCOCC2)cc1)Nc1ccc2nc(-c3ccco3)c(-c3ccco3)nc2c1 | -44.8 | -2.7 | -18.5 | 44.8*
CC(=O)N1CCCc2cc(S(=O)(=O)N3CCC(C)CC3)ccc21 | nt | nt | 0.0 | nt
Cc1ccc(C(=O)NCCCN2CCOCC2)o1 | 2.0 | -10.8 | -6.9 | -2.0
CCC(=O)Nc1ccc(C(=O)CSc2nc3ccc(C)cc3[nH]2)cc1 | nt | nt | 21.9 | nt
Cc1ccccc1NS(=O)(=O)c1ccc2[nH]c(=O)[nH]c2c1 | nt | nt | 5.6 | nt
CCOC(=O)CSc1nc(N)c2c3c(sc2n1)CCCC3 | 5.2 | -31.4 | 34.5 | -5.2
CC(C)Sc1nc2ccccc2n1CC(=O)NCc1ccc2c(c1)OCO2 | 13.8 | -1.8 | 91.4* | -13.8
CCC(CC)n1[nH]c(=O)c2c(C)cc(C)nc21 | 4.8 | -19.7 | -30.6 | -4.8
Cc1ccccc1Nc1nc(CSc2nnnn2-c2ccccc2)cs1 | 7.7 | -76.5 | 68.6* | -7.7
COCC(=O)n1nc(-c2ccccc2)nc1NCc1ccc(F)cc1 | 2.1 | 6.2 | nt | -2.1
CCOC(=O)CSc1nnc(CNC(=O)c2ccc(S(=O)(=O)N3CCCC3)cc2)n1C | 2.7 | -20.0 | 90.0* | -2.7
CCc1ccc(-n2c(SCc3c(C)noc3C)nnc2-c2ccncc2)cc1 | 66.5* | 17.0 | -33.3 | -66.5
Cc1ccc(S(=O)(=O)N2CCOCC2)cc1NC(=O)Cn1ccsc1=N | 40.3* | -3.5 | 5.4 | -40.3
COc1ccc(CC(=O)OCc2cc3ccccc3[nH]c2=O)cc1 | -8.7 | -1.7 | nt | 8.7
CCCC(=O)Nc1cccc(NC(=O)c2ccccc2Br)c1 | -9.7 | -10.0 | 26.1 | 9.7
O=C1OC(Nc2ccc(Br)cn2)c2ccccc21 (stereo not given) | 0.8 | -40.5 | 35.7 | -0.8
CCOC(=O)CSc1nc(C)cc(C)c1C#N | -50.3 | -4.9 | i | 50.3*
Cc1ccc(OCC(=O)Nc2sc3c(c2C#N)CCC3)cc1C | -0.6 | -10.1 | 14.0 | 0.6
CCOC(=O)C(NC(C)=O)(Nc1ccc(S(=O)(=O)Nc2cc(C)nc(C)n2)cc1)C(F)(F)F (stereo not given) | -7.0 | -6.7 | nt | 7.0
Cc1ccccc1N1C(=O)N(c2cccc(C(F)(F)F)c2)C2CS(=O)(=O)CC21 (stereo not given) | 73.0* | -9.4 | -41.9 | -73.0
Cc1cccc(-n2c(N)cc(=O)[nH]c2=S)c1C | -6.1 | -24.0 | -21.6 | 6.1
SMILES | IL1B NFkB pot | IL1B cytotox | Insulin prom inh | IL1B NFkB inh
S=c1[nH]nc(-c2cc(-c3ccco3)[nH]n2)n1-c1ccccc1Cl | nt | nt | 13.9 | nt
CSC1=NCCN1S(=O)(=O)c1ccc(C)cc1 | nt | nt | 78.6* | nt
CCN(CC)S(=O)(=O)c1cccc(NC(=O)c2ccccc2Br)c1 | nt | nt | 76.9* | nt
Cc1cc(N2CCOCC2)cc(C)[n+]1[O-] | 40.1* | -31.4 | nt | -40.1
COc1ccc(S(=O)(=O)N(CC(N)=O)C2CCCCC2)cc1Cl | 25.0 | 93.3* | 24.1 | -25.0
CC1S/C(=N/N=C/c2ccco2)NC1=O (stereo not given) | -2.7 | -56.1 | nt | 2.7
CC1Cn2c(nnc2-c2cccc(Cl)c2)S1 (stereo not given) | 14.5 | -12.7 | nt | -14.5
c1ccc(CSCc2nc3ccccc3[nH]2)cc1 | nt | nt | 75.9* | nt
O=C(O)C1CCCN(S(=O)(=O)c2ccc(Br)s2)C1 (stereo not given) | nt | nt | 33.3 | nt
Cc1noc(C)c1COc1ccc(C(=O)OCC(=O)Nc2ccc3ccccc3c2)cc1 | 4.0 | 92.4* | 33.3 | -4.0

Screening results deposited in PubChem by Columbia University Molecular Screening Center.
